PubChem BioAssay AID1345085 (National Center for Advancing Translational Sciences (NCATS), 2018)
Records with an inconclusive call do not appear. Where a call stands in place of a potency, no number is given. Activity calls are given as the source filed them. Calls follow the shape of the dose curve; as a rule, active = well fitted cell-killing curve with a large enough effect; inconclusive = small, poorly fitted or top-dose-only effect, or effect the other way; inactive = no such curve, though single readings can be large or run the other way.

Test system: SKOV3
Assay: Confirmatory qHTS for gynecologic anti-cancer compounds from libraries of approved drugs and bioactive compounds; also: nearly all actives have a fitted effect of over 55% in size
Conditions: gynecologic cancer cell panel viability, ATPlite luminescence, 48 h; series mostly up to 57.6 µM
Summary of the method: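 ATP-based luminescent viability (ATPlite) after 48 h drug treatment at 37 °C, 5% CO2, across 57.5 uM–0.977 nM in 1:3 steps. Cells seeded at 1,000 per well 16 h beforehand; IC50 values computed, HEK 293T as selectivity control.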
Potency is read from the fitted curve at half-maximal effect.

Row | Compound | Potency
1 | Cc1cnc(Nc2ccc(CN3CCOCC3)cc2)nc1Nc1cccc(S(=O)(=O)NC(C)(C)C)c1 | 4.85 µM (active)
2 | CCn1c(-c2nonc2N)nc2c(C#CC(C)(C)O)ncc(OCC3CCCNC3)c21 (configuration not stated) | inactive
3 | CC(C)Oc1ccc2c(=O)c(-c3ccccc3)coc2c1 | 21.7 µM (active)
4 | CN(C)CC/C=C1\c2ccccc2COc2ccccc21 | inactive
5 | COC(C(=O)N1Cc2[nH]nc(NC(=O)c3ccc(N4CCN(C)CC4)cc3)c2C1)c1ccccc1 (configuration not stated) | inactive
6 | COc1cc(Nc2ncc3c(n2)-c2ccc(Cl)cc2C(c2c(F)cccc2OC)=NC3)ccc1C(=O)O | inactive
7 | CC(C)Nc1cc(-c2c[nH]c(C(=O)N[C@H](CO)c3cccc(Cl)c3)c2)c(Cl)cn1 | inactive
8 | COc1ccc(OC)c(-c2nnc3ccc(-c4ccc(OC)c(O[C@@H]5CCOC5)c4)nn23)c1 | inactive
9 | O=C1Cc2cc(CCN3CCN(c4nsc5ccccc45)CC3)c(Cl)cc2N1 | inactive
10 | COc1cc2c(Nc3ccc(NC(=O)c4ccccc4)cc3)ncnc2cc1OCCCN1CCOCC1 | inactive
11 | Cc1cnc(Nc2ccc(OCCN3CCCC3)cc2)nc1Nc1cccc(S(=O)(=O)NC(C)(C)C)c1 | 10.9 µM (active)
12 | Cc1cnc(Nc2cccc(CN3CCOCC3)c2)nc1Nc1cccc(S(=O)(=O)NC(C)(C)C)c1 | 10.9 µM (active)
13 | CCCCN(CCCC)CC(O)c1cc(Cl)cc2c1-c1ccc(Cl)cc1/C2=C/c1ccc(Cl)cc1 (configuration not stated) | inactive
14 | CC[C@H](CC#N)OC(=O)N[C@@H](C)c1cccc(NC(=O)Nc2ccc(-c3cnco3)c(OC)c2)c1 | inactive
15 | O=C1c2c(O)ccc(O)c2C(=O)c2c(NCCNCCO)ccc(NCCNCCO)c21 | 0.544 µM (active)
16 | Cc1cc(C(C)Nc2ccccc2C(=O)O)c2nc(N3CCOCC3)cc(=O)n2c1 (configuration not stated) | 3.06 µM (active)

Row | Compound | Potency
17 | Cc1ccc(C(=O)Nc2cccc(C(F)(F)F)c2)cc1-c1ccc2nc(NCCN3CCOCC3)ncc2c1 | 12.2 µM (active)
18 | Cc1nc(N)ncc1-c1nc(N2CCOCC2)c2sc(C(C)(C)O)cc2n1 | 0.432 µM (active)
19 | CCc1cccc(CC)c1NC(=O)N1Cc2[nH]nc(NC(=O)c3ccc(N4CCN(C)CC4)cc3)c2C1 | inactive
20 | COc1cc(N2CCC(N)CC2)ccc1Nc1ncc(Cl)c(-c2c[nH]c3ccccc23)n1 | 21.7 µM (active)
21 | CCN(CC)CCCC(C)Nc1ccnc2cc(Cl)ccc12 (configuration not stated) | inactive
22 | CC(=O)Nc1cccc(-n2c(=O)n(C3CC3)c(=O)c3c(Nc4ccc(I)cc4F)n(C)c(=O)c(C)c32)c1 | 0.306 µM (active)
23 | Cc1cnc(Nc2ccc(F)cc2Cl)nc1-c1c[nH]c(C(=O)NC(CO)c2cccc(Cl)c2)c1 (configuration not stated) | inactive
24 | Cc1c(C)n(Cc2ccc(-c3ccccc3C(=O)O)cc2)c2ccc(C(=O)N[C@@H](C)c3ccc([N+](=O)[O-])cc3)cc12 | inactive
25 | CC[C@@]1(O)C(=O)OCc2c1cc1n(c2=O)Cc2cc3c(CN(C)C)c(O)ccc3nc2-1 | 0.544 µM (active)
26 | CNC(=O)c1ccccc1Sc1ccc2c(/C=C/c3ccccn3)n[nH]c2c1 | 19.3 µM (active)
27 | CN(C)C1CCN(C(=O)c2ccc(NC(=O)Nc3nc(N4CCOCC4)nc(N4CCOCC4)n3)cc2)CC1 | 0.109 µM (active)
28 | CC(C)n1c(/C=C/[C@@H](O)C[C@@H](O)CC(=O)O)c(-c2ccc(F)cc2)c2ccccc21 | 1.72 µM (active)
29 | CN(C)C(CCOc1cccc2ccccc12)c1ccccc1 (configuration not stated) | inactive
30 | CC(C)CC(=O)Nc1n[nH]c2c1CN(C(=O)C1CCN(C)CC1)C2(C)C | inactive
31 | COc1cc2c(NC3CCN(C(C)C)CC3)nc(C3CCCCC3)nc2cc1OCCCN1CCCC1 | 30.6 µM (active)
32 | COc1cc2c(cc1-c1c(C)noc1C)ncc1[nH]c(=O)n(C(C)c3ccccn3)c12 (configuration not stated) | inactive
